# Assay outcomes (PubChem BioAssay)
# Pf apPOL block – Pf-apPOL DNA polymerase inhibition; Recombinant Pf-apPOL, molecular beacon fluorescence, 1.5 h; 210,000 compounds, 0.25% hits; inhibition, % at 10 µM
# mHTT-CaM PPI inh – inhibitors of human mutant huntingtin-calmodulin interaction. 190,000 compounds, 3.6% hits. inhibition, % at 15 µM. AlphaScreen His-mHTT/GST-CaM binding, luminescence. P42858. AID 1671202;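 note: 0% = both proteins with DMSO and 100% = one protein alone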
# Starred values were filed as active, the others as inactive; · = no result given. This is one part of a sample in which hits are shown more often than they occur. Cut-off read from the data, not from the text of the source: active = inhibition above about 50%; inactive = the rest.
SMILES,Pf apPOL block,mHTT-CaM PPI inh
Cc1ccc2c(c1)NC(c1ccc([N+](=O)[O-])cc1)C1CC=CC21 (stereo not drawn),-5.8,43.3
O=C(c1cccc(Br)c1)N1CCC(n2c(-c3ccoc3)nc3cccnc32)C1 (stereo not drawn),-1.1,55.3*
CNCC(=O)Nc1c2c(nc3c1CCC3)CCCC2,3.7,1.0
CC(C)Oc1ccccc1/C=C1\C(=O)NN(c2cccc(Br)c2)C1=O,-4.5,0.0
O=C1CCC[C@@H]2C=C[C@H](c3ccc(Br)cc3)[C@H]3CCN1[C@@H]32,-33.3,52.0*
COc1ccc(-c2noc(C3CCCN3C(=O)c3ccsc3)n2)cc1 (stereo not drawn),6.7,0.4
COc1cccc(OC2CCN(C(=O)Nc3cc(OC)ccc3OC)CC2)c1,-8.1,21.7
COc1cc(C(=O)Nc2nc(-c3ccccn3)cs2)cc(OC)c1OC,5.4,100.0*
CS(=O)(=O)c1ccccc1NC(=O)C1CCCN(S(C)(=O)=O)C1 (stereo not drawn),-4.9,-3.9
COc1cc(CN2CCc3nc(Nc4ccccc4F)ncc3C2)ccc1OC(C)C,-3.1,10.8
Cc1cccn2c(=O)c3cc(C(=O)NCc4ccccc4)c(=N)n(Cc4ccco4)c3nc12,12.3,38.0
COCCn1c(C2CCN(S(=O)(=O)c3ccc(F)c(Cl)c3)C2)nc2ccncc21 (stereo not drawn),-1.7,5.4
Cc1ccc2[nH]c3nc(NN)nnc3c2c1,-6.3,46.6
C=CCSc1nnc2c(n1)OC(c1ccc(N(C)C)cc1)N(C(C)=O)c1ccccc1-2 (stereo not drawn),-17.2,64.0*
CN(Cc1ccccc1)C(=O)C1CC(=O)N(c2ccccc2)C1 (stereo not drawn),-1.5,3.4
O=C(O)c1ccc(Br)c(S(=O)(=O)Nc2ccc(NC(=O)c3ccccc3)cc2)c1,-3.0,-5.0
O=C(COc1cccc2c1CCN(Cc1ccc(Cl)cc1)C2=O)NCc1ccco1,-10.8,69.8*
Cc1cc(C)c(S(=O)(=O)N2CCC(c3noc(-c4ccccc4)n3)CC2)c(C)c1,-1.7,100.3*
CCC(=O)N1CCC(N2CCC(C(=O)N(C)Cc3ccccc3)CC2)CC1,-14.1,20.3
Cc1c(Cl)cccc1NC(=O)CCN1CCN(C/C=C/c2ccccc2)CC1,-5.8,50.3*
O=C(c1cccc(Cl)c1)N1CCC(=O)N([C@H](COCc2cccc(Cl)c2)Cc2ccccc2)CC1,-6.4,100.0*
COc1cc(C(C)=O)ccc1OCC(O)CN1CCCCCC1 (stereo not drawn),4.7,3.5
O=C(O)CCNc1ccc(C(F)(F)F)cc1[N+](=O)[O-],-3.1,1.0
O=c1/c(=C/c2ccc(O)c(Br)c2)sc2nc3ccccc3n12,-0.9,10.0
CC(C)CCNC(=O)C1CCCN(c2ncc(-c3ccccc3)cn2)C1 (stereo not drawn),-5.2,-3.5
SMILES,Pf apPOL block,mHTT-CaM PPI inh
Cc1ccc(C(=O)Nc2c3c(nn2-c2ccccc2C)CSC3)cc1,-3.8,43.0
N#Cc1ccc(Oc2c([N+](=O)[O-])cc(C(F)(F)F)cc2[N+](=O)[O-])cc1,1.1,5.0
Cc1cccc(O)c1N=Cc1ccc([N+](=O)[O-])cc1,-13.1,31.0
CC1(C)CC(=O)C2=C(C1)N=C1c3ccccc3C(=O)C1C2c1ccc(F)cc1 (stereo not drawn),-1.5,62.0*
CC(=O)c1cccc(NC(=O)N2CCCC3(C2)Nc2ccccc2NC3=NC(C)(C)C)c1 (stereo not drawn),4.2,26.6
N#Cc1cccc(NC(=O)N2CCC(CCOc3ccccc3)CC2)c1,3.7,-5.0
Cc1ccc(NC(=O)CN2CCC(c3nc(-c4ccccc4)no3)CC2)c(C)c1,-1.0,-3.1
O=C(/C=C/c1cn(-c2ccccc2)nc1-c1cccnc1)c1ccco1,6.1,52.6*
Cc1nc(-c2ccccc2)sc1C(=O)N1CCC(C(C)C(=O)NCc2cccnc2)CC1 (stereo not drawn),8.2,10.9
O=C(Nc1nc(-c2ccccn2)cs1)c1cc2cc([N+](=O)[O-])ccc2s1,-27.7,22.9
O=C(O)c1cc2c3c(c1)C1C=CCC1C(c1ccccc1F)N3CC1CC=CC21 (stereo not drawn),-6.7,70.0*
COc1ccccc1-c1coc2cc(OCC#N)ccc2c1=O,-3.2,-1.5
CN(CC(=O)N1N=C(c2cccs2)CC1c1ccccc1)C(=O)C1CCCC1 (stereo not drawn),-1.3,20.8
Cc1ccnc(Nc2nc(-c3ccccn3)cs2)c1,-0.9,100.0*
O=C(Cc1csc(NC(=O)c2cnccn2)n1)NCc1ccco1,4.1,38.2
Cc1ccc2[nH]c3c(c2c1)CC(NC(=O)CC1C=CCC1)CC3 (stereo not drawn),5.5,96.8*
O=C1CC(c2ccccc2)CC2=C1C(c1ccc(Cl)cc1)Nc1ccccc1N2 (stereo not drawn),10.1,45.0
CC(C)(C)C1CCc2onc(C(=O)Nc3ccc(F)cc3F)c2C1 (stereo not drawn),-7.8,-4.1
CCC(=O)Nc1nc2ccccc2n1C,-0.1,-7.1
Cc1ccc(N(CC(=O)Nc2ccccc2C(N)=O)S(C)(=O)=O)cc1C,-2.2,-3.3
